In the library only some 4.7% were active in any assay of this set; here they are far more common.
D1 antagonist: Antagonist of Human D 1 Dopamine Receptor: qHTS. activity change, negative = inhibition, % at 10 µM. hit rate 3.2% among 360,000. HEK293 TREx D1 cells, calcium flux, dopamine EC80; hits give low values; in the data active = activity change below about -30%; also: % is scaled to controls: 0 for no effect and ±100 for the full control effect
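Cells carrying a force-coupled, tetracycline-inducible human D1 receptor report calcium flux. Each well gets a 10 s baseline, compound with 180 s monitoring, then an EC80 dopamine stimulus with a second 180 s kinetic read.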
D1 agonist: Allosteric Agonists of the Human D1 Dopamine Receptor: qHTS; D(1A) dopamine receptor (Homo sapiens), P21728; hit rate 1% among 360,000; AID 504660, 2011; activation, % at 2 µM; HEK293 T-REx D1 cells, calcium flux, agonist mode; also: 0% is about no effect
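Inducible HEK293 T-REx D1 cells, force-coupled to calcium signalling, were plated at 4000 cells/well with tetracycline and held overnight at 30 C. After no-wash calcium dye loading, compound-evoked calcium rise over 180 s flagged agonists.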
D1 PAM: Potentiators of Human D1 Dopamine Receptor: qHTS; D(1A) dopamine receptor (Homo sapiens), P21728; HEK293 TREx D1 cells, calcium flux, dopamine EC20 potentiation; potentiation, % at 10 µM; hit rate 0.036% among 360,000; AID 504651, 2011; in the data active = potentiation above about 30%; also: 0% is about no effect
TRHR agonist: qHTS for Small Molecule Agonists and Allosteric Enhancers of Human TRH Receptor: Primary Screen for Agonists; activation, % at 2 µM; hit rate 0.18% among 360,000; Thyrotropin-releasing hormone receptor (Homo sapiens), P34981; TRHR cells, calcium flux fluo-8, FDSS agonist mode; also: 0% is about no effect
Target sequence (P34981 whole entry, looked up): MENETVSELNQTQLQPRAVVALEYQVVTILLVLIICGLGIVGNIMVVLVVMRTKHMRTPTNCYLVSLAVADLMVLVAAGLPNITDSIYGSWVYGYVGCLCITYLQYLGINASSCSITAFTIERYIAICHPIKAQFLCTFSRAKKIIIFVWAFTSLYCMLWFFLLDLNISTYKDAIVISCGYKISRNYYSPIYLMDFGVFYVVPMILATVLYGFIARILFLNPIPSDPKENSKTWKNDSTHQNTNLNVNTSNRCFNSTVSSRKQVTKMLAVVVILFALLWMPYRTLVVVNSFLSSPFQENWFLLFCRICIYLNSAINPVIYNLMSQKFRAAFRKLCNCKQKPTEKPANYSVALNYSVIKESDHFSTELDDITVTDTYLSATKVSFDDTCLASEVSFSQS
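Steps: seed TRHR cells overnight; add fluo-8 no-wash Ca dye, RT 30 min–1.5 h; record 10 s baseline; pin-transfer compounds; monitor fluorescence 1 cycle/s for the agonist window. Calcium increases flag candidate agonists.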
TRHR PAM: qHTS for Small Molecule Agonists and Allosteric Enhancers of Human TRH Receptor: Primary Screen for Enhancers; Thyrotropin-releasing hormone receptor (Homo sapiens), P34981; TRHR cells, fluo-8 calcium fluorescence, EC20 TRH enhancement; enhancement, % at 2 µM; hit rate 0.66% among 360,000; in the data active = enhancement above about 30%; also: 0% is about no effect
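Enhancer read-out: after compound pinning and an initial kinetic agonist-mode read, an EC20 of TRH (10 nM final) was injected and fluo-8 calcium signal (Ex 480/Em 530) followed at 1 s/cycle for 100 cycles in TRHR-expressing cells.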
* = called active by the depositor; . = no result given. Rule as the data show it, unless noted: active = activation above about 30%; inactive = the rest.

SMILES	D1 antagonist	D1 agonist	D1 PAM	TRHR agonist	TRHR PAM
COC(=O)c1ccc(OCC(O)CN2C(=O)c3ccccc3C2=O)cc1 (stereo not drawn)	-31*	3	-11	1	-2
Cc1ccc(NC(=O)C2CCN(c3cnccn3)CC2)cc1	-20	-1	-12	0	-9
CCOC(=O)c1sc(NC(=O)C2c3ccccc3Oc3ccccc32)c(C(=O)OCC)c1C	1	1	4	-1	32*
CC1CCN(S(=O)(=O)c2ccc(C(=O)N3CCCC(C(F)(F)F)C3)cc2)CC1 (stereo not drawn)	-33*	8	-1	0	4
Cc1ccc(Cn2cccc2C2=NC(C)CO2)cc1 (stereo not drawn)	-2	1	-4	-1	6
COC(=O)CC1C(=O)NCCN1C(=O)c1cc([N+](=O)[O-])ccc1Cl (stereo not drawn)	-1	2	2	0	2
COc1ccc(NCc2nnc(SCC(=O)c3ccc(OC)cc3)n2C)cc1	-33*	2	-9	-2	8
CC1CN(CC(=O)N2CCc3[nH]c4ccccc4c3C2)CC(C)O1 (stereo not drawn)	-44*	2	2	0	1
O=C(NNC(=O)c1ccc(NC(=O)c2ccccc2)cc1)Nc1ccccc1	-5	9	-3	1	-9
CN1C(=O)CSC1=Nc1ccc(Br)cc1	-7	-4	-5	0	1
Cc1nn(CCCC(=O)NCc2ccc(F)cc2)c(C)c1[N+](=O)[O-]	2	3	6	-1	30*
O=C(O)CCC(=O)N1CCN(Cc2ccc3c(c2)OCO3)CC1	9	0	2	1	31*
COCCN(Cc1cn(C)nc1-c1ccc(Oc2ccccc2)cc1)C(C)C	-8	1	-1	0	2
CCCCC(CC)CNC(=O)c1cccs1 (stereo not drawn)	-62*	-1	-2	0	2
COc1cccc(NC(=O)CSc2nccn2C2CCCC2)c1	-13	2	0	0	-2
CCOC(=O)c1c(C)sc(-c2c(-c3cccc(Cl)c3)[nH]c3c2c(=O)n(C)c(=O)n3C)c1O	-12	315*	15	169*	15
O=C(Cn1ncc2c([nH]c3ccccc32)c1=O)NCc1cccc(Cl)c1	-3	4	-2	1	12
CCc1ccc(NC(=O)CCc2nnc3n(C)c(=O)c4sccc4n23)cc1	-14	0	2	0	0
CN(C)c1ccc(CNC(=O)C2CCN(S(=O)(=O)c3ccc4[nH]c(=O)ccc4c3)CC2)cc1	-41*	0	2	0	-3
CCCSC1=C(C#N)C(c2ccc(O)c(OC)c2)CC(=O)N1 (stereo not drawn)	-53*	2	.	0	-1
CCN(CC)c1ccc2c(c1)OC(N)=C(C#N)C2c1cccnc1 (stereo not drawn)	10	86*	-4	23	-3
O=C1C=C(c2cnc3ccccc3c2)C[C@@H](c2ccc3c(c2)OCO3)C1	.	0	6	-1	1
Cc1csc2ncnc(NC3CCN(Cc4ccccc4)CC3)c12	-33*	22	-10	0	2
COc1cc(OC)c(CN2CCc3c([nH]c4ccccc34)C2)cc1Br	-49*	7	-9	1	-2
O=C(Nc1ccccc1)N(CCCN1CCOCC1)Cc1ccccc1F	-21	2	-1	0	-2
SMILES	D1 antagonist	D1 agonist	D1 PAM	TRHR agonist	TRHR PAM
Cc1ccc(OC(=O)C2c3ccccc3Oc3ccccc32)cc1C	-12	32*	-4	0	3
Cn1cc(CCNCc2cn[nH]c2-c2ccc(-c3ccccc3)cc2)cn1	0	2	-6	0	4
Cc1[nH]c2ccccc2c1/C=N/Nc1ccc([N+](=O)[O-])cc1	-4	125*	-9	38*	9
O=C1NC(=O)C(CC(=O)N(Cc2ccco2)C2(C(=O)NC3CCCC3)CCCCC2)N1 (stereo not drawn)	-10	2	-2	-1	33*
CCOc1cc(CNC(=O)c2ccc3c(c2)NC(=O)C2CCCCN32)cc(OCC)c1OCC (stereo not drawn)	-17	0	3	0	1
CCc1ccc(N=C2NC(=O)/C(=C/c3cc(OC)c(O)c(OC)c3)S2)cc1	1	21	-2	19	8
COc1ccc(/C=C2/SC(c3ccc(C)cc3)=NC2=O)cc1OC	-2	6	1	6	3
COc1cc(C(=O)N2CCCCCCC2)ccc1OC1CCN(C(C)=O)CC1	2	5	6	0	3
COc1ccc(Nc2ncnc3sccc23)cc1OC	-4	3	-12	-1	2
O=C(NCCSC1CCCCC1)c1ccccc1	-77*	0	-16	-1	-22
CC1=CC(C)(C)Nc2ccc(C)cc21	4	1	3	0	-4
COc1ccc(NS(=O)(=O)c2cccc(C(=O)NCC(c3ccco3)N3CCCCC3)c2)cc1 (stereo not drawn)	-1	7	12	1	-6
COc1ccc(OC)c(NC(=O)c2sc3nc(Cc4ccccc4)cc(C(F)(F)F)c3c2N)c1	0	3	-8	1	-5
COc1ccc(CCNC(=O)CCOc2ccc(C)cc2)cc1OC	-18	1	0	1	-9
C#CCOc1ccc(-c2nnc(Nc3cccc(C)c3)c3ccccc23)cc1	-45*	-1	-1	0	-11
Cc1cc(C)cc(OC(C)C(=O)Nc2ccc(S(=O)(=O)Nc3cc(C)nc(C)n3)cc2)c1 (stereo not drawn)	-1	3	1	-1	4
CS(=O)(=O)N1CCCC(C(=O)Nc2ccc3c(c2)OCCO3)C1 (stereo not drawn)	2	1	-10	1	1
CCC(=NCCc1c(C)[nH]c2ccccc12)C1=C(O)CC(c2ccccc2)CC1=O (stereo not drawn)	25	2	0	0	-4
O=C(Cn1cnc2ccccc2c1=O)c1ccccc1	-7	1	1	1	-4
CCc1noc(C)c1C(=O)N1CCN(S(=O)(=O)c2ccc(C)cc2)CC1	-15	1	-1	0	-3
COc1ccc(-n2ncc(C(=O)NCc3ccco3)c2C2CCN(C(=O)OC(C)(C)C)CC2)cc1	-14	1	-3	0	3
CCOc1ccccc1Oc1nc(C)nc2c1oc1ccccc12	5	0	-4	0	-1
